For 79 molecules, activity change, negative = inhibition results are on record in PubChem BioAssay AID493248 (Broad Institute, 2011).

Out of some 2,300 compounds screened, about 1,400 (61%) were called active. Inconclusive results (about 7%) are left out. How the calls were made is not given here. The set was probably picked from earlier hits. Not all results are given here. Results with a measured potency or affinity are listed apart.

The target of this assay is FAD-linked sulfhydryl oxidase ALR (Homo sapiens) (UniProt P55789). The assay is described as follows: ALR-catalysed DTT oxidation blockers – biochemical, H2O2 detection, luminescence, cherry-pick, dose response (AID 493248). As to conditions: purified ALR, H2O2 HRP-luminol luminescence; at 10 µM (top of the series).
FAD-linked sulfhydryl oxidase ALR (Homo sapiens), sequence (P55789 whole entry, looked up): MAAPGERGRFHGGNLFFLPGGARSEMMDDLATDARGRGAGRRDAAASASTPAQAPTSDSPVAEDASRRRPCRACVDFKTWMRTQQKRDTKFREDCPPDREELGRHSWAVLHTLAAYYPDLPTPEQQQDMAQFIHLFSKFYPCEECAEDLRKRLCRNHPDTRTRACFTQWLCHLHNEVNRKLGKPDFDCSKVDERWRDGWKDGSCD
For the molecule `Cn1nnnc1SCc1ccc(C(=O)Nc2nccs2)cc1`, the activity change, negative = inhibition is -48.1%.
Take `O=C1NCCCc2c1oc1ccc(O)cc21`: the activity change, negative = inhibition was found to be 36.1%.
Consider `Nc1nn2cc(-c3ccccc3)nc2c2ccccc12`, for which the activity change, negative = inhibition was -12.4%.
Under `COC(=O)CNS(=O)(=O)c1ccc(Cc2ccc(S(=O)(=O)NCC(=O)OC)cc2)cc1` stands 3.52%; under `CCCc1cc(=O)[nH]c(Nc2ccc(O)cc2)n1`, -100%; under `Cn1cccc1C(=O)OCc1csc(-c2ccccc2)n1`, 0.233%.
In the case of `O=C(c1ccc(Cl)s1)N1CCN(c2ccccc2)CC1` it was -20%; in that of `O=C(c1cc(C2CC2)on1)N1CCN(c2ccccc2)CC1`, -8.71%.
For `Cc1cc(C(=O)CC#N)c(C)n1CC(F)(F)F`, the activity change, negative = inhibition was -17.1%.
Take `COc1cccc(/C=N/NC(=O)CNC(=O)c2cccnc2)c1O`: the activity change, negative = inhibition is -19%.
Under `CCN1CCSc2ccc(C(=O)NCc3cccc(F)c3)cc21` stands 16%; under `CCCC(C(=O)O)n1c(O)c(C=C2N=c3ccccc3=N2)sc1=S` (centres undefined), -50.1%; under `O=C(c1ccco1)n1nc(-c2ccccc2)nc1NCc1ccco1`, -41.9%.
Take `O=[N+]([O-])c1cc2c(cc1/C=N/n1c(-c3ccccc3)n[nH]c1=S)OCO2`: the activity change, negative = inhibition was -34.5%.
Turning to `CC(C)c1cc(C(=O)N/N=C/c2ccco2)n[nH]1`, the activity change, negative = inhibition worked out at 21.6%.
As to `CC(=C\c1ccccc1)/C=C1/SC(=O)N(CCCC(=O)Nc2ccc(C(=O)O)cc2)C1=O`, the activity change, negative = inhibition was determined as 1.78%.
With `S=c1[nH]nc(Cc2ccccc2)n1-c1ccccc1`, the activity change, negative = inhibition is -7.81%.
Take `CC(=O)Oc1ccc(Nc2ccccc2)cc1`: the activity change, negative = inhibition is -1.83%.
As to `COc1ccc2oc3cc(C)[n+]([O-])c(-c4ccc(C)cc4)c3c2c1`, the activity change, negative = inhibition is -57.4%.
On to `O=C(O)CC/C(=C\c1ccccc1[N+](=O)[O-])c1nc2ccccc2s1`, for which the activity change, negative = inhibition was -55.4%.
In the case of `COc1ccc(-c2noc(CN3CCN(c4ccccc4F)CC3)n2)cc1OC`, the activity change, negative = inhibition was -0.443%.
As to `C(=N\Nc1ncnc2ccccc12)/c1ccccc1`, the activity change, negative = inhibition was -47.4%.
Turning to `O=C(O)CCCN1C(=O)/C(=C\c2ccc(-c3nc4ccccc4s3)o2)SC1=S`, the activity change, negative = inhibition was -22.6%.
For the molecule `COc1cc(/C=C2\SC(=S)N(NC(=O)c3ccc(O)cc3)C2=O)ccc1O`, the activity change, negative = inhibition is -100%.
Regarding `COc1ccc(OC)c(NC(=O)CN(c2ccc(C(C)C)cc2)S(=O)(=O)c2c(C)noc2C)c1`, the activity change, negative = inhibition amounted to 28.2%.
Take `COc1ccc(C(=O)N/N=C(/C)c2ccc(N3CCCCC3)cc2)cc1`: the activity change, negative = inhibition was -0.469%.
With `COc1cc(NC(=O)NCCN2CCN(c3ccccc3)CC2)cc(OC)c1OC`, the activity change, negative = inhibition is -25.8%.
Under `COc1ccc(NC(=O)c2cccnc2N2CCCC2)cc1` stands 19.3%; under `COc1c(C)cccc1C(=O)Nc1ccc(CN2CCCCC2)cc1`, 7.1%.
For `O=C(Nc1cc([N+](=O)[O-])ccc1O)c1ccc2c(c1)C(=O)N(Cc1ccco1)C2=O`, the activity change, negative = inhibition is -17.4%.
With `CCCN1C(=O)c2ccc(C(=O)Nc3ccccc3C(=O)O)cc2C1=O`, the activity change, negative = inhibition was -23.6%.
`COc1ccc(C)cc1NCc1ccc(OC)c(C)c1OC`: the activity change, negative = inhibition is -55.4%.
In the case of `Cc1ccc(N2CC(=O)N(NC(=O)CN3CCN(c4ccccc4)CC3)CC2=O)cc1` it was -47.4%.
Regarding `COc1ccc(C(=O)N/N=C/C2CC=CCC2)cc1OC` (centres undefined), the activity change, negative = inhibition was -39.6%.
For the molecule `Fc1ccc(-n2c(-c3ccc4c(c3)OCO4)n[nH]c2=S)cc1Cl`, the activity change, negative = inhibition is -56.2%.
As to `CN1C(=O)C2C(c3ccc(N(C)C)cc3)=NN(Cc3ccccc3)C2C1=O` (centres undefined), the activity change, negative = inhibition is -0.925%.
Under `Cc1nc2cc(N)ccc2n1-c1ccccc1` stands 367%; under `CC1=Nc2ccccc2N=C(N)C1c1ccccc1` (centres undefined), -61.3%.
For the molecule `Cc1cc(C(=O)NNc2ccc(F)cc2F)no1`, the activity change, negative = inhibition turned out to be 5.89%.
In the case of `COc1cc(C(=S)N(C)C)ccc1O` it was -5.3%.
As to `O=Cc1ccc(O)c(O)c1`, the activity change, negative = inhibition is -17.2%.
Consider `Oc1ccc(/C=N/N=C/c2ccc(O)cc2)cc1`, for which the activity change, negative = inhibition amounted to 256%.
As for `Oc1ccc(N=Cc2ccc(O)c(O)c2)cc1`, the activity change, negative = inhibition is 102%.
For the molecule `CC(C)CNC(=O)C(=O)N/N=C/c1cccs1`, the activity change, negative = inhibition is -15.3%.
Regarding `CCn1c(O)c(/C=N/n2cnnc2)sc1=S`, the activity change, negative = inhibition was -33%.
In the case of `Cc1cccc(NCCNc2cccc(C)c2)c1` it was -44.1%.
Under `C/C(=N\NC(=O)CCCNc1ccc(C)cc1)c1ccccn1` stands 419%.
`Cc1cccc(N/N=C/c2ccncc2)c1`: the activity change, negative = inhibition is -105%.
Turning to `CC(C)C(=O)c1ccc(O)c(O)c1`, the activity change, negative = inhibition was -24.1%.
Regarding `Cc1cccc(Nc2nc(N)nc(CCl)n2)c1C`, the activity change, negative = inhibition was -38.4%.
In the case of `CN(C)CCC(=O)N1c2ccccc2Sc2ccc(C(F)(F)F)cc21` it was -13.8%; in that of `CCNc1nc(OC)nc(N(OC)S(=O)(=O)c2ccc(C)cc2)n1`, -55.8%.
Under `O=S(=O)(Cc1ccccc1)N(O)c1ccccc1` stands -38.7%; under `CCCN1C(=O)c2cc(C(=O)NC3CCCCCC3)ccc2C1O` (centres undefined), -16.6%.
For the molecule `CC(C)(O)C#Cc1ccc(C(=O)NC2CCCCC2)s1`, the activity change, negative = inhibition is -45.6%.
On to `Cc1ccc(NC(=O)CCC(=O)N/N=C/c2ccc(O)cc2)cc1`, for which the activity change, negative = inhibition was -2.67%.
In the case of `O=C(CCn1cnc2ccccc21)N/N=C/c1ccc(O)cc1` it was -88.9%; in that of `Nc1c(Cl)ncnc1N/N=C/c1cccc(O)c1`, -7.72%.
`O/N=C/c1cccn1-c1ccc(O)cc1`: the activity change, negative = inhibition was -99.2%.
`O=C(C[n+]1ccccc1)N/N=C/c1ccc(O)cc1`: the activity change, negative = inhibition is -108%.
For the molecule `O=c1oc2ccccc2n1CSC1=NCCS1`, the activity change, negative = inhibition is -21.8%.
On to `O=[n+]1cc(-c2cc3ccccc3o2)n([O-])c2c1CCCC2`, for which the activity change, negative = inhibition was -33.9%.
`Cc1cc(Nc2ccccc2)n(CCC#N)n1`: the activity change, negative = inhibition is -16.4%.
On to `CC(C)NC(=O)c1ccccc1S(=O)c1ccccc1C#N` (centres undefined), for which the activity change, negative = inhibition is -2.78%.
Regarding `CN(C)c1ccc(/C(=N\O)C(F)(F)F)cc1`, the activity change, negative = inhibition is -20%.
For `O=C(O)c1ccccc1Nc1ccccc1`, the activity change, negative = inhibition was -21%.
For the molecule `Cc1ccc(Nc2c(F)c(F)c(F)c(F)c2C(=O)O)c(C)c1`, the activity change, negative = inhibition was -51.9%.
Regarding `Cc1ccc(O)c(-c2cc(C(F)(F)C(F)F)[nH]n2)c1`, the activity change, negative = inhibition was found to be 3.95%.
On to `COc1ccc([N+](=O)[O-])cc1NC1CCCCC1`, for which the activity change, negative = inhibition was -14.6%.
Under `COc1ccc(CCC(=O)N2CCCC(Nc3ccc(OC)cc3)C2)cc1` (centres undefined) stands 9.94%; under `Cc1ccc2[nH]cc(CCNC(=O)c3cccnc3)c2c1`, -59.6%.
Take `Cn1c(=O)c2c(-c3ccccc3)n(-n3cnnc3)cc2n(C)c1=O`: the activity change, negative = inhibition is -14.5%.
With `Cc1cccc(C2CN(C)CCc3c2cc(O)c(O)c3Cl)c1` (centres undefined), the activity change, negative = inhibition is -100%.
For `C=CCN1CCc2cc(O)c(O)cc2C(c2ccccc2)C1` (centres undefined), the activity change, negative = inhibition is -91.4%.
As for `Cn1c(=O)[nH]c(=O)c2c1[nH]c(=S)n2Cc1ccc(Cl)cc1`, the activity change, negative = inhibition is -38.6%.
Take `CCN1CCN(Cc2nc3c(c(=O)n(C)c(=O)n3C)n2CC(=O)c2ccccc2)CC1`: the activity change, negative = inhibition came out at 13.8%.
For `CCCCCn1c(Br)nc2c1c(=O)n(CC(N)=O)c(=O)n2C`, the activity change, negative = inhibition is -20.4%.
With `N#C/C(N=Nc1ccccc1O)=N\Nc1ccccc1O`, the activity change, negative = inhibition is 22.3%.
In the case of `CC(C)(C)Nc1c(-c2cccs2)nc2ccccn12` it was -39.4%.
